Measured values taken from PubChem BioAssay AID1159580 (chemical genetic matrix, 2015).
The campaign covered roughly 5,500 compounds. About 2,000 (36%) were called active. Another 18% or so got no clear call; they are omitted. Rule as the data show it: active = normalized growth mostly below about 0.91 (no sharp cut-off); inconclusive = no clear call, values can overlap the other calls; inactive = mostly above about 0.92. The list shows a part of the results.

Test: chemical genetic growth profiling, strain panel (AID 1159580);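 also: tested at 20 µM; growth read once vehicle control cultures reached saturation at 30 °C; 1 = growth at the plate median or of vehicle wells; lower values mean less growth of the strain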
Conditions: growth OD
[1] = S. cerevisiae deletion strains, locus YDL101C, strain DUN1, active compounds read low
[2] = S. cerevisiae deletion strains, locus YHR030C, strain SLT2, active compounds read low

Measured: normalized growth

Cc1c(Cl)cccc1N=C1SCC(=O)N1Cc1ccco1
active: [2] 0.758 | S. cerevisiae deletion strains, locus YLR113W, strain HOG1, active compounds read low 0.809 | S. cerevisiae deletion strains, locus YPL256C, strain CLN2, active compounds read low 0.791
inactive: S. cerevisiae deletion strains, locus YAR019C, strain CDC15, active compounds read low 0.981 | S. cerevisiae deletion strains, locus YBL105C, strain PKC1, active compounds read low 0.973 | S. cerevisiae deletion strains, locus YBR135W, strain CKS1, active compounds read low 0.972 | S. cerevisiae deletion strains, locus YBR136W, strain MEC1, active compounds read low 0.981 | S. cerevisiae deletion strains, locus YBR160W, strain CDC28, active compounds read low 0.971 | S. cerevisiae deletion strains, locus YDL017W, strain CDC7, active compounds read low 0.974 | S. cerevisiae deletion strains, locus YDL028C, strain MPS1, active compounds read low 0.977 | [1] 0.979 | S. cerevisiae deletion strains, locus YDL108W, strain KIN28, active compounds read low 0.972 | S. cerevisiae deletion strains, locus YDL132W, strain cdc53, active compounds read low 0.978 | S. cerevisiae deletion strains, locus YDL214C, strain PRR2, active compounds read low 0.905 | S. cerevisiae deletion strains, locus YDR052C, strain DBF4, active compounds read low 0.986 | S. cerevisiae deletion strains, locus YDR054C, strain cdc34, active compounds read low 0.96 | S. cerevisiae deletion strains, locus YDR226W, strain ADK1, active compounds read low 0.98 | S. cerevisiae deletion strains, locus YDR477W, strain SNF1, active compounds read low 0.918 | S. cerevisiae deletion strains, locus YER123W, strain YCK3, active compounds read low 0.884 | S. cerevisiae deletion strains, locus YER133W, strain GLC7, active compounds read low 0.915 | S. cerevisiae deletion strains, locus YFL009W, strain cdc4, active compounds read low 0.969 | S. cerevisiae deletion strains, locus YFL029C, strain CAK1, active compounds read low 0.971 | S. cerevisiae deletion strains, locus YFR003C, strain YPI1, active compounds read low 0.969 | S. cerevisiae deletion strains, locus YFR019W, strain FAB1, active compounds read low 0.918 | S. cerevisiae deletion strains, locus YFR028C, strain CDC14, active compounds read low 0.964 | S. cerevisiae deletion strains, locus YGR040W, strain KSS1, active compounds read low 0.912 | S. cerevisiae deletion strains, locus YGR052W, strain FMP48, active compounds read low 1 | S. cerevisiae deletion strains, locus YGR092W, strain DBF2, active compounds read low 0.943 | S. cerevisiae deletion strains, locus YHR079C, strain IRE1, active compounds read low 0.888 | S. cerevisiae deletion strains, locus YHR082C, strain KSP1, active compounds read low 0.942 | S. cerevisiae deletion strains, locus YHR205W, strain SCH9, active compounds read low 0.896 | S. cerevisiae deletion strains, locus YIL147C, strain SLN1, active compounds read low 0.975 | S. cerevisiae deletion strains, locus YJL095W, strain BCK1, active compounds read low 0.823 | S. cerevisiae deletion strains, locus YJL128C, strain PBS2, active compounds read low 0.951 | S. cerevisiae deletion strains, locus YJL157C, strain FAR1, active compounds read low 0.936 | S. cerevisiae deletion strains, locus YJR016C, strain ILV3, active compounds read low 0.969 | S. cerevisiae deletion strains, locus YJR066W, strain TOR1 (second series), active compounds read low 0.903 | S. cerevisiae deletion strains, locus YJR066W, strain TOR1, active compounds read low 0.893 | S. cerevisiae deletion strains, locus YKL048C, strain ELM1, active compounds read low 0.975 | S. cerevisiae deletion strains, locus YKL067W, strain YNK1, active compounds read low 0.903 | S. cerevisiae deletion strains, locus YKL101W, strain HSL1, active compounds read low 0.923 | S. cerevisiae deletion strains, locus YKL193C, strain SDS22, active compounds read low 0.966 | S. cerevisiae deletion strains, locus YKL203C, strain TOR2, active compounds read low 0.954 | S. cerevisiae deletion strains, locus YLR133W, strain CKI1, active compounds read low 0.918 | S. cerevisiae deletion strains, locus YLR403W, strain SFP1, active compounds read low 0.918 | S. cerevisiae deletion strains, locus YML070W, strain DAK1, active compounds read low 0.892 | S. cerevisiae deletion strains, locus YMR001C, strain CDC5, active compounds read low 0.973 | S. cerevisiae deletion strains, locus YMR205C, strain PFK2 (second series), active compounds read low 0.919 | S. cerevisiae deletion strains, locus YMR277W, strain FCP1, active compounds read low 0.969 | S. cerevisiae deletion strains, locus YNL006W, strain LST8, active compounds read low 0.974 | S. cerevisiae deletion strains, locus YNL020C, strain ARK1, active compounds read low 0.914 | S. cerevisiae deletion strains, locus YNL161W, strain CBK1, active compounds read low 0.978 | S. cerevisiae deletion strains, locus YNL183C, strain NPR1, active compounds read low 0.849 | S. cerevisiae deletion strains, locus YNL207W, strain RIO2, active compounds read low 0.974 | S. cerevisiae deletion strains, locus YNL222W, strain SSU72, active compounds read low 0.969 | S. cerevisiae deletion strains, locus YNL307C, strain MCK1 (second series), active compounds read low 0.892 | S. cerevisiae deletion strains, locus YOL078W, strain AVO1, active compounds read low 0.978 | S. cerevisiae deletion strains, locus YOL136C, strain PFK27, active compounds read low 0.889 | S. cerevisiae deletion strains, locus YOR061W, strain CKA2, active compounds read low 0.925 | S. cerevisiae deletion strains, locus YOR119C, strain RIO1, active compounds read low 0.998 | S. cerevisiae deletion strains, locus YOR231W, strain MKK1, active compounds read low 0.885 | S. cerevisiae deletion strains, locus YOR329C, strain SCD5, active compounds read low 0.976 | S. cerevisiae deletion strains, locus YPL031C, strain PHO85, active compounds read low 0.897 | S. cerevisiae deletion strains, locus YPL153C, strain RAD53, active compounds read low 0.916 | S. cerevisiae deletion strains, locus YPL204W, strain HRR25, active compounds read low 0.89 | S. cerevisiae deletion strains, locus YPL209C, strain IPL1, active compounds read low 0.976 | S. cerevisiae deletion strains, locus YPR025C, strain CCL1, active compounds read low 0.975 | S. cerevisiae deletion strains, locus YPR106W, strain ISR1, active compounds read low 0.963 | S. cerevisiae deletion strains, locus YPR111W, strain DBF20, active compounds read low 0.954 | S. cerevisiae deletion strains, strain NNK1, active compounds read low 0.951 | S. cerevisiae deletion strains, strain TSCII, active compounds read low 0.976

COc1ccccc1N=C1SCC(=O)N1Cc1ccco1
inactive: S. cerevisiae deletion strains, locus YAL013W, strain DEP1, active compounds read low 0.993 | S. cerevisiae deletion strains, locus YBR229C, strain ROT2, active compounds read low 0.99 | [1] 0.983 | S. cerevisiae deletion strains, locus YDR150W, strain NUM1, active compounds read low 0.9 | S. cerevisiae deletion strains, locus YEL061C, strain CIN8, active compounds read low 0.989 | S. cerevisiae deletion strains, locus YGR078C, strain PAC10, active compounds read low 0.981 | S. cerevisiae deletion strains, locus YGR229C, strain SMI1, active compounds read low 1 | [2] 0.956 | S. cerevisiae deletion strains, locus YHR087W, strain rtc3, active compounds read low 0.989 | S. cerevisiae deletion strains, locus YJR043C, strain POL32, active compounds read low 0.977 | S. cerevisiae deletion strains, locus YJR075W, strain HOC1, active compounds read low 0.978 | S. cerevisiae deletion strains, locus YKL190W, strain CNB1, active compounds read low 0.997 | S. cerevisiae deletion strains, locus YLR039C, strain RIC1, active compounds read low 0.989 | S. cerevisiae deletion strains, locus YLR058C, strain SHM2 (second series), active compounds read low 0.99 | S. cerevisiae deletion strains, locus YLR085C, strain ARP6, active compounds read low 0.968 | S. cerevisiae deletion strains, locus YLR262C, strain YPT6, active compounds read low 0.998 | S. cerevisiae deletion strains, locus YML094W, strain GIM5, active compounds read low 0.972 | S. cerevisiae deletion strains, locus YMR219W, strain ESC1, active compounds read low 0.989 | S. cerevisiae deletion strains, locus YMR263W, strain SAP30, active compounds read low 0.987 | S. cerevisiae deletion strains, locus YNL153C, strain GIM3, active compounds read low 0.987 | S. cerevisiae deletion strains, locus YNL298W, strain CLA4 (second series), active compounds read low 0.997 | S. cerevisiae deletion strains, locus YNL322C, strain KRE1, active compounds read low 0.985 | S. cerevisiae deletion strains, locus YNR030W, strain Alg12, active compounds read low 0.998 | S. cerevisiae deletion strains, locus YOL006C, strain TOP1, active compounds read low 0.951 | S. cerevisiae deletion strains, locus YPL055C, strain LGE1, active compounds read low 0.969 | S. cerevisiae deletion strains, locus YPL241C, strain CIN2, active compounds read low 1.01 | S. cerevisiae deletion strains, locus YPR135W, strain CTF4, active compounds read low 0.939 | S. cerevisiae strains, strain wild type, active compounds read low 1
